Sampled rows, rich in hits. Any-hit rate of the full collection: about 10%.
PLK1 PBD inh: blocks phosphopeptide binding to human PLK1 polo-box domain | P53350 | Plk1 PBD binding of FITC phosphopeptide, fluorescence polarization | Potency, µM, without a hit: max response, negative = inhibition, actives largely listed as inhibitors | hit rate 2.8% among 360,000 | AID 720504; further: potency means the concentration at half of the fitted maximal effect; series mostly up to about 57 µM; nearly all actives have a fitted effect of over 65% in size
CCT chaperon mod: modulators of cytosolic chaperonin (CCT/TRiC) activity | hit rate 0.3% among 360,000 | activity change, % (concentration not given with the values), hits read low | purified chaperonin ATPase assay, HTRF ADP detection, 30 min; in the data active means activity change below about -30%
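Nucleotide hydrolysis assay: TRiC at 20–40 nM final (set by batch activity) with 10 uM ATP, 30 min at 37 °C, in presence of 76 uM compound. Detection by competitive ADP HTRF, 30 min ambient.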
MmCpn inh: inhibitors of Methanococcus maripaludis chaperonin TRiC (MmCpn); AID 504842; Potency, µM (doses to about 76.9 µM), for inactives: top-dose activity, negative = inhibition, hits mostly inhibitors; purified Mm-Cpn ATPase, ADP Transcreener TR-FRET; hit rate 0.031% among 330,000; further: potency means the concentration at half of the fitted maximal effect; nearly all actives have a fitted effect of over 80% in size
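Reaction buffer contained 30 mM Tris pH 7.4, 100 mM KCl, 5 mM MgCl2 and 1 mM DTT. Mm-CPN (25 nM final) hydrolysed 10 uM ATP over 30 min at 37°C; ADP was read by HTRF.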
Sfp inh: Sfp phosphopantetheinyl transferase inhibition; AID 1490; Q9F4F7; Biochemical Sfp PPTase activity, qHTS; Potency, µM, for the others: largest response in the series, negative = inhibition, hits mostly inhibitors; hit rate 3.5% among 310,000;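 further: the enzyme is Sfp with the accession as filed and its product quenches rhodamine fluorescence; potency means the concentration at half of the fitted maximal effect; 0% = enzyme reaction without inhibitor and -100% = no enzyme wells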
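After 15 min at room temperature with compound, 15 nM Sfp received 5 uM rhodamine-CoA plus 12.5 uM BHQ-2-ybbR (50 mM Hepes pH 7.6, 10 mM MgCl2). Rate came from the fluorescence difference over 30 min, ex 525/em 598 nm.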
G9a inh: inhibitors of human histone lysine methyltransferase G9a; hit rate 8.8% among 350,000; AID 504332; G9a H3K9 monomethylation, AlphaScreen, 2 h; Potency, µM (highest dose often 102 µM), inactives show at the highest dose activity, negative = inhibition, usual class: inhibitors; Q96KQ7; further: potency means the concentration at half of the fitted maximal effect; nearly all actives have a fitted effect of over 75% in size
Target sequence (Q96KQ7 913-1193 limits assumed): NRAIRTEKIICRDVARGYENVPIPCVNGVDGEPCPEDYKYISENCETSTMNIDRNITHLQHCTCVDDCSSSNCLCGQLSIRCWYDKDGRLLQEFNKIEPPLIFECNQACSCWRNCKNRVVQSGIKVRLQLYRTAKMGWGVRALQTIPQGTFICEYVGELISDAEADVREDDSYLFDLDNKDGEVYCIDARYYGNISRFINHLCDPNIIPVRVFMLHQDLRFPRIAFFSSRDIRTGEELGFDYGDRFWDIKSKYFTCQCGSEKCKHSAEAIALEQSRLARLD
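Methyltransferase reactions run at room temperature for 2 h (20 nM enzyme, 500 nM biotin-H3K9 peptide, 20 uM SAM) after a 15 min compound preincubation; product detected by AlphaScreen beads and anti-H3K9me1 antibody.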
VDR inh: vitamin D3 receptor (human) inhibition; P11473; VDR-SRC2-3 peptide fluorescence polarization, 2 h; Potency, µM, for inactives: max response, negative = inhibition, usual class: inhibitors; hit rate 0.93% among 400,000; AID 504847; further: potency means the concentration at half of the fitted maximal effect
Target sequence (P11473 whole entry, looked up): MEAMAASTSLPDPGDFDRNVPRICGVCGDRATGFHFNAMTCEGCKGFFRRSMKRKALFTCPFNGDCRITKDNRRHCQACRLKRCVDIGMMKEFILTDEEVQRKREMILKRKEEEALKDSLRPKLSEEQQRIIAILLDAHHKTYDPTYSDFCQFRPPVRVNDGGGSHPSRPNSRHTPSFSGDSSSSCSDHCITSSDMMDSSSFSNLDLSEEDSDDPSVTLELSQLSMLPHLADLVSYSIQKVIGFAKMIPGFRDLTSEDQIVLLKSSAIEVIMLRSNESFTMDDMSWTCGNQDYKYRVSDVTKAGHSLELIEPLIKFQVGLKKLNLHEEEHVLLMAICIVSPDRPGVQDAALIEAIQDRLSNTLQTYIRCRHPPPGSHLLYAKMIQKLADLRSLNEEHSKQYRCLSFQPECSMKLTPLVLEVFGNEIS
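Compounds are added to VDR with labelled SRC2-3 coactivator peptide and held 2 h at room temperature. Inhibition of the VDR–peptide interaction is then read as a change in fluorescence polarization.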
The depositor's hits bear a star; [ ] = remark or other dose. Unless noted, the call rests on the fitted dose curve; in most records, active means well fitted curve in the direction sought with a large enough effect; inconclusive means small, poorly fitted or top-dose-only effect, or another doubt; inactive means no such curve, though single readings can be large; an effect the other way counts as inactive or inconclusive. Unless noted, on the % scale 0 is the no-effect control and ±100 the full control effect.

How did Cc1ccc(S(=O)(=O)N[C@H](C(=O)OCC(=O)NC(=O)Nc2ccc3c(c2)OCCO3)C(C)C)cc1 do in these assays?
PLK1 PBD inh: -19%; CCT chaperon mod: -2; MmCpn inh: 1%; Sfp inh: -6%; G9a inh: 1%[59 µM]; VDR inh: -5%

Results for C/C(=C\C(=O)c1ccccc1)Nc1ccc(N2CCOCC2)cc1 ?
PLK1 PBD inh: -11%; CCT chaperon mod: -1; MmCpn inh: -2%; Sfp inh: 2%; G9a inh: 79µM*; VDR inh: -10%

Results for C=CCn1c(COc2ccccc2)nnc1SC(C)C(=O)N/N=C/c1cc(Cl)ccc1O (stereo not drawn) ?
PLK1 PBD inh: 27µM*; CCT chaperon mod: -1; MmCpn inh: 0%; Sfp inh: 15%; G9a inh: 28%[59 µM]; VDR inh: -24%

Results for Nc1nc(-c2cccs2)c(CC(=O)O)s1 ?
PLK1 PBD inh: -29%; CCT chaperon mod: 0; MmCpn inh: -5%; Sfp inh: -24%; G9a inh: 40µM*; VDR inh: 11%

What do the screens show for `O=C(Nc1ccc(OC(F)(F)F)cc1)NC1COc2ccccc2C1` (stereo not drawn)?
G9a inh: -26%[59 µM]; VDR inh: 2%

What do the screens show for `CCN(Cc1ccncc1)Cc1ccc(OC)cc1OC`?
PLK1 PBD inh: -20%; CCT chaperon mod: 0; MmCpn inh: -1%; Sfp inh: -6%; G9a inh: inconclusive; VDR inh: -13%

What do the screens show for `O=C(NCc1n[nH]c(=S)n1-c1ccccc1)c1cccs1`?
PLK1 PBD inh: -16%; CCT chaperon mod: -1; MmCpn inh: 1%; Sfp inh: 5%; G9a inh: 22µM*; VDR inh: 7%

Results for COc1cccc(CNC(=O)CCNS(=O)(=O)c2ccc3[nH]c(=O)oc3c2)c1 ?
PLK1 PBD inh: 8%; CCT chaperon mod: 2; MmCpn inh: 0%; Sfp inh: 9%; G9a inh: 10%; VDR inh: -2%

Results for CCCCCC(CC(=O)NO)C(=O)NC(C(=O)N1CCCC1CO)C(C)C (stereo not drawn) ?
PLK1 PBD inh: 2%; CCT chaperon mod: -3; MmCpn inh: -1%; G9a inh: inconclusive; VDR inh: -27%

How did CCCCCCn1c(SCCCC)nc2c1c(=O)[nH]c(=O)n2C do in these assays?
PLK1 PBD inh: -7%; CCT chaperon mod: 0; MmCpn inh: 0%; Sfp inh: 13%; G9a inh: inconclusive; VDR inh: 7%

How did COc1ccc(N2CCN(S(=O)(=O)CCNC(=O)Cc3ccc(OC)c(OC)c3)CC2)cc1 do in these assays?
G9a inh: inconclusive; VDR inh: 6%

What do the screens show for `CCN(CC)S(=O)(=O)c1ccc(Oc2ccccc2)c(N)c1`?
PLK1 PBD inh: -5%; CCT chaperon mod: 1; MmCpn inh: 0%; Sfp inh: -1%; G9a inh: 5%; VDR inh: 10%

What do the screens show for `Brc1ccc(-c2nc3ncccn3c2NC2CCCCC2)o1`?
PLK1 PBD inh: 21µM*; CCT chaperon mod: -14; MmCpn inh: -3%; Sfp inh: -1%; G9a inh: 10µM*; VDR inh: -20%

How did CN(C)c1ccc(C(=O)c2ccc(O)cc2O)cc1 do in these assays?
PLK1 PBD inh: -7%; CCT chaperon mod: -3; MmCpn inh: 2%; Sfp inh: -1%; G9a inh: -25%[59 µM]; VDR inh: -10%

How did O=c1[nH]nc(SCc2ccccc2)c(=O)[nH]1 do in these assays?
PLK1 PBD inh: -8%; CCT chaperon mod: -1; MmCpn inh: 0%; Sfp inh: 13%; G9a inh: inconclusive; VDR inh: -9%

What do the screens show for `O=C1NC2(CCC3(CC2)OCCO3)NN1c1ccccc1`?
PLK1 PBD inh: -3%; CCT chaperon mod: 1; MmCpn inh: inconclusive; Sfp inh: 19%; G9a inh: inconclusive; VDR inh: 0%

What do the screens show for `COC(=O)c1ccccc1-c1ccc(C(c2c(C)[nH][nH]c2=O)c2c(C)[nH][nH]c2=O)o1`?
PLK1 PBD inh: inconclusive; CCT chaperon mod: -1; MmCpn inh: 3%; Sfp inh: 6%; G9a inh: 2%; VDR inh: inconclusive

What do the screens show for `CCOC(=O)c1sc(N2C(=O)C(O)=C(C(=O)c3ccco3)C2c2ccc([N+](=O)[O-])cc2)nc1C` (stereo not drawn)?
PLK1 PBD inh: 30µM*; CCT chaperon mod: -2; VDR inh: 89µM*

How did Cc1cc(C)n(C(C)CC(=O)Nc2ccc(Cl)cc2C)n1 (stereo not drawn) do in these assays?
G9a inh: 19%[59 µM]; VDR inh: 8%

How did CCN1CCN(C(=O)c2ccc3c(c2)S(=O)(=O)c2ccccc2C3=O)CC1 do in these assays?
PLK1 PBD inh: 9%; CCT chaperon mod: 3; MmCpn inh: 3%; Sfp inh: 6%; G9a inh: 50µM*; VDR inh: -17%

How did Cc1cccc(N2CCN(S(=O)(=O)c3ccc4c(c3)NC(=O)CS4)CC2)c1C do in these assays?
PLK1 PBD inh: 27µM*; CCT chaperon mod: 0; MmCpn inh: 3%; Sfp inh: -2%; G9a inh: inconclusive; VDR inh: -14%

How did CCN1CCOC(=O)C1CC(=O)Nc1ccccc1C(F)(F)F (stereo not drawn) do in these assays?
G9a inh: 2.2µM*; VDR inh: inconclusive

Results for COc1ccccc1C1=Nn2c(nnc2-c2ccccc2OC)SC1 ?
Sfp inh: 3%

How did O=c1c2ccc(Cl)cc2[nH]c(=S)n1Cc1cccnc1 do in these assays?
PLK1 PBD inh: -5%; CCT chaperon mod: -1; MmCpn inh: 0%; Sfp inh: -9%; G9a inh: 16%; VDR inh: -1%

How did COc1ccc(Oc2nc(-c3ccccn3)nc3ccccc23)cc1 do in these assays?
PLK1 PBD inh: 1%; CCT chaperon mod: 3; MmCpn inh: -4%; Sfp inh: 40µM*; VDR inh: 1%

How did CC(=O)Nc1ccc(NS(=O)(=O)c2ccc3ccccc3c2)cc1 do in these assays?
PLK1 PBD inh: 7.5µM*; CCT chaperon mod: 1; MmCpn inh: 3%; Sfp inh: 17%; G9a inh: -3%[12.7 µM]; VDR inh: inconclusive

How did Clc1ccccc1/C=N/c1cc(-c2ccccc2)nn1-c1ccccc1 do in these assays?
PLK1 PBD inh: 17µM*; CCT chaperon mod: -2; MmCpn inh: -1%; Sfp inh: -13%; G9a inh: -6%[0.0925 µM]; VDR inh: inconclusive

How did Cc1ccccc1CSc1nc2c([nH]c3ccccc32)c(=O)n1-c1ccccc1 do in these assays?
G9a inh: 11%[59 µM]; VDR inh: 3%

Results for COCC(=O)N1CCC2(CCN(Cc3nccs3)CC2)CC1 ?
Sfp inh: 28%; G9a inh: -7%[12.7 µM]; VDR inh: 6%

Results for COc1ccc(CC(=O)NCc2n[nH]c(=S)n2-c2ccccc2)cc1 ?
PLK1 PBD inh: 1%; CCT chaperon mod: -2; MmCpn inh: 0%; Sfp inh: -2%; G9a inh: 14µM*; VDR inh: -2%
